In ChEMBL document CHEMBL3988442, “University of Dundee, Small-Polar-MMV Screening Library” (2021):
Screen size: about 48,000 compounds; about 13,000 (27%) showed an effect of 50% or more. This is one part of the list.

What follows are molecules tested on Wolbachia pipientis (assay: Anti-Wolbachia Cell-Based Screen). Details: 5 µM.
Type: functional
Set-up: scale not given: in the data most compounds retested in dose-response had high values

Compound	Percent Effect
O=C(CCc1ccsc1)N1CCCCC1Cn1cccn1 (stereo not given)	114.6%
CN(C)c1ccc(C(=O)N(Cc2ccncc2)CC2CCCO2)nn1 (stereo not given)	-20.14%
CCCN1CCC(CC(=O)NCc2cc(C)nn2C)CC1	-10.83%
Cc1nc(-c2nc(C(=O)N(C)C)c3ccccn23)cn1C(C)C	84.92%
Cc1cc(C)n(-c2ccnc(N3CCC(C(=O)N4CCCC4)CC3)n2)n1	4.916%
Cc1nc(CN(C)Cc2nc(-c3ccncc3)no2)co1	-11.37%
O=c1[nH]c(-c2ccc(F)cc2)nc2c1CCNC2	-26.62%
CN(C)S(=O)(=O)CCCOc1cccc(-n2ccnc2)c1	-3.335%
Cc1nc(NC(=O)C(C)N2CCN(c3ncccn3)CC2)sc1C (stereo not given)	-4.452%
Cc1noc([C@H]2C[C@H]3OCC[C@H]3N(Cc3cccs3)C2)n1.O=C(O)C(F)(F)F	-3.779%
Cc1cc(NC(=O)CN2CCN(c3nccs3)C(C)C2)on1 (stereo not given)	108.7%
Cn1cc(CN2CCC(CCC(=O)NCc3ccc(F)cc3)CC2)cn1	-6.777%
CCS(=O)(=O)N1CCCC2(CCCN2Cc2cccc(Cl)c2)C1.O=C(O)C(F)(F)F (stereo not given)	-14.69%
Cc1noc(C)c1CN1CC2(CCN(C(=O)c3cc[nH]n3)C2)CC1=O (stereo not given)	-2.196%
O=C(Nc1nc[nH]n1)c1cc(-c2ccc(F)cc2)n[nH]1	175.6%
Cn1cc(C2CCCN2Cc2csc(C(C)(C)C)n2)cn1 (stereo not given)	3.745%
CC(=O)NCCC1CCCCN1S(=O)(=O)c1cccc(C#N)c1 (stereo not given)	-10.91%
Cc1nc2c(c(NCC(=O)NC(C)C)n1)Cc1ccccc1OC2	92.9%
Cc1csc(CN(C)C(=O)c2cccc(CCC(C)(C)O)c2)n1	-10.56%
CCN(CC)C(=O)CCNC(=O)c1c[nH]c2ccc(OC)cc12	24.42%
CC(C)(NCc1cccc(O)c1)c1ccc2c(c1)OCO2	4.523%
COc1ccc(-n2c(CCC(=O)O)nc3ccccc32)cc1CO	-17.89%
Cc1ccc(C)c2c(C)c(C(=O)NCC[S+](C)[O-])[nH]c12 (stereo not given)	91.32%
COc1ccc(CNCC2CCN(CC(C)O)CC2)c2ccccc12 (stereo not given)	-9.036%
Cc1ccn(CCNc2ncnc3c2CCN(c2cnccn2)CC3)n1	7.115%

Compound	Percent Effect
CC(=O)Nc1cccc(C(=O)N2CCc3c(nc(N(C)C)[nH]c3=O)C2)c1	-4.662%
Cc1cc(CC(=O)N(CC2CN(C)CCO2)c2nccs2)no1 (stereo not given)	-0.7073%
Cc1noc([C@@H]2C[C@H]3OCC[C@H]3N(S(=O)(=O)c3ccccc3)C2)n1	116%
COc1cccc(NC(=O)CNc2ccc(C(=O)N(C)C)c(Cl)c2)c1	14.49%
NC(=O)CCN(CC(=O)NCc1cccs1)c1ccc(F)cc1	110%
COCC1(CNc2cc(C(C)C)nc(N)n2)CC1	12.37%
CCn1cc(Cn2cc(-c3cccc(C(C)N(C)C)c3)nn2)cn1 (stereo not given)	-0.05647%
COC(C)c1nc(CN2CCNCC2)cs1 (stereo not given)	8.778%
CCCc1cc(=O)[nH]c(-c2cccc(CN3CCCCCC3)c2)n1	2.31%
Cn1cc(C2(C)CN(c3ncccc3C#N)CCO2)cn1 (stereo not given)	-13.05%
Cc1ccc(-c2nc(CN(Cc3cccs3)C3CCS(=O)(=O)C3)cs2)o1 (stereo not given)	4.898%
c1ccc(Cc2noc(CNC3CCc4ncnn4C3)n2)cc1 (stereo not given)	-0.1669%
COc1cc2cc3c(nc2cc1OC)OCCN(Cc1ccco1)C3	100%
CC(C)n1cnnc1CN(C)Cc1cnc(-c2ccccn2)nc1	11.81%
COCC1CC2(CCN(C(=O)c3cccc(C)c3)CC2)CO1 (stereo not given)	-11.23%
COC(=O)CCN(C)C(=O)c1csc(Cc2ccccc2F)n1	117.5%
Cn1cc(C2CCCN2CC(=O)N(CCC#N)Cc2ccco2)cn1 (stereo not given)	0.296%
CNS(=O)(=O)c1cccc(C(C)NCc2cccc(O)c2)c1 (stereo not given)	-12.85%
CN(C(=O)COC1CCCC1)C1CCN(CC2CCOC2)CC1 (stereo not given)	-27.33%
c1cnn([C@@H]2CN(Cc3nccs3)[C@@H]3CCCO[C@@H]32)c1	-0.08077%
CC1(C(=O)NCCN2CCCCC2)CCCN1C(=O)c1ccccc1 (stereo not given)	0.8057%
COC(=O)CCNC(=O)c1cc(Br)c2c(c1)OCCO2	-24.52%
c1ccc2c(c1)OCCCC2NCc1nnc2n1CCCCC2 (stereo not given)	-26%
CCN1CC2(CCCCN2C(=O)c2ccsc2)CC1=O (stereo not given)	92.4%
Cc1ccc(N2CCO[C@H]3CN(Cc4cc(C)on4)CC[C@H]3C2=O)cn1.O=C(O)C(F)(F)F.O=C(O)C(F)(F)F	-4.354%

Compound	Percent Effect
Cc1ccc(-c2nc(CNCC3CN(C)CCO3)co2)c(C)c1 (stereo not given)	99.3%
Oc1ccccc1CN1CCC(n2cc(-c3ccc(F)cc3)nn2)CC1	-4.662%
CCS(=O)(=O)N1CC[C@H]2OCC[C@@]2(C(=O)NC)C1	-10.89%
CCCS(=O)(=O)N1CCN(CC(F)(F)F)CC1	16.36%
O=C(c1cc[nH]n1)N1CCc2ncnc(NCc3ccccn3)c2CC1	-6.382%
Cc1nc(NC(=O)CCN2C(=O)c3ccccc3NC2C(C)C)sc1C (stereo not given)	126.1%
Cc1ccccc1-n1cc(-c2ccnc(N3CCCC(O)C3)n2)cn1 (stereo not given)	107.7%
Cc1ccsc1C(=O)Nc1ccc(N2CCC(O)CC2)c(C#N)c1	-13.01%
Cc1cnn(CC2CN(CC(=O)N(C)Cc3ccsc3)CCO2)c1 (stereo not given)	117%
COCCc1noc(CN2CCCC(Cn3cncn3)C2)n1 (stereo not given)	89.51%
CCN1CCN(c2ccc(C(=O)NC(C)C(=O)N(C)C)cc2)CC1 (stereo not given)	1.595%
COCC1CN(Cc2cc(C)on2)Cc2cn(CC3CCCC3)nc21.O=C(O)C(F)(F)F.O=C(O)C(F)(F)F (stereo not given)	1.452%
N#Cc1cccc(CN2CC[C@@H]3CO[C@@H](CN4CCCC4)[C@@H]3C2)c1.O=C(O)C(F)(F)F.O=C(O)C(F)(F)F	-0.4401%
CCn1ncnc1C(C)NC(=O)C1CCN(C(C)C)CC1 (stereo not given)	-6.672%
Cc1cccc(N2CCN(c3ccn4c(=O)[nH]nc4n3)CC2)c1C	-10.93%
CN1CCC2(CC1)CN(C)C(=O)C[C@@H]2C(F)(F)F	-12.83%
COCC(=O)N1CCC2(CC1)CC(=O)N(Cc1ccc(Cl)cc1)C2	-7.837%
O=C(NCC1CC1)[C@@H]1C[C@@H]2CCN(Cc3ccccc3)C[C@H]2O1	100.1%
Cc1ccc(C(=O)N2CC[C@H]3[C@@H]2CCC(=O)N3c2cccnc2)o1.O=C(O)C(F)(F)F	-21.39%
CCCC(NC(=O)c1cc(C2CC2)[nH]n1)c1nnc2ccccn12 (stereo not given)	4.911%
CN(C(=O)c1cccc(Cl)c1)C1CCN(c2ccccn2)CC1	127.4%
CCN1CCN(c2ccc(C(=O)NCc3cc(C)no3)cc2F)CC1	-18.85%
CSCC(=O)N1CCOC(c2nc(C(C)(C)C)n[nH]2)C1 (stereo not given)	103.9%
Clc1cncc(N2CCCC2c2nnc3n2CCCCC3)n1 (stereo not given)	118.9%
Nc1no[n+]([O-])c1C(=O)NCc1cccnc1	115%
